How the values were obtained:
Test in all cases: DAPPL (digital affinity profiling via proximity ligation, sequencing); 10 mM Tris-HCl pH 7.5, 50 mM NaCl, 1 mM DTT, 4% glycerol, room temperature, 30 min; GST-TFs on glutathione beads, 16-mer random dsDNA library, 0.1% formaldehyde crosslink after washing; high values mean tight binding
[1] = target: T1, FEV (Homo sapiens, UniProt Q99581 1-238); details: protein: recombinant; tags: N-terminal GST; dsDNA, one strand shown
T1 sequence: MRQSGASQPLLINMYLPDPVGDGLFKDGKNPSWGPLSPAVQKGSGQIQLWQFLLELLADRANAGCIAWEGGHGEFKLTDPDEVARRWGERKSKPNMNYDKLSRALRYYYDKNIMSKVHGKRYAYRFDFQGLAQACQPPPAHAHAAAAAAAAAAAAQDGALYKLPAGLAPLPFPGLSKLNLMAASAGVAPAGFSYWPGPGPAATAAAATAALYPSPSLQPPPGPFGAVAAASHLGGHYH
Outline: (§1)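 Human transcription factors were made in yeast as GST fusions, captured on glutathione beads and barcoded with DNA. With a tag-only sample included, the pool was incubated with 200 nmole of a random double-stranded 16-mer DNA library in Tris/NaCl/DTT/glycerol buffer at room temperature for 30 min, then crosslinked with 0.1% formaldehyde after washing, ligated by proximity, amplified and sequenced. For binding signal, each hexamer's read frequency for a factor is divided by its frequency for the tag-only sample.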

[2] = target: ETV5 (Homo sapiens, UniProt P41161 1-510); details: protein: recombinant; tags: N-terminal GST; dsDNA, one strand shown
Outline: as §1

[3] = target: HSF1 (Homo sapiens, UniProt Q00613 1-529); details: protein: recombinant; tags: N-terminal GST; chain copies: 3; dsDNA, one strand shown
Outline: as §1

[4] = target: T2, SPIC (Homo sapiens, UniProt Q8N5J4 1-248); details: protein: recombinant; tags: N-terminal GST; dsDNA, one strand shown
T2 sequence: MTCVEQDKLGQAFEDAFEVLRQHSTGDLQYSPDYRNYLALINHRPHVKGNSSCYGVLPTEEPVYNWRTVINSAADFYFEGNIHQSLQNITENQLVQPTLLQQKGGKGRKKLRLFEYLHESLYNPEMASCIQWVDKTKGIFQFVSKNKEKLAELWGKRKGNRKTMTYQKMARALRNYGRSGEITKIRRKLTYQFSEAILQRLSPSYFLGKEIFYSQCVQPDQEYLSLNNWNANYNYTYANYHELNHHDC
Outline: as §1

[5] = target: ELF4 (Homo sapiens, UniProt Q99607 1-663); details: protein: recombinant; tags: N-terminal GST; dsDNA, one strand shown
Outline: as §1

[6] = target: T3, ELK4 (Homo sapiens, UniProt P28324-2 1-405); details: protein: recombinant; tags: N-terminal GST; dsDNA, one strand shown
T3 sequence: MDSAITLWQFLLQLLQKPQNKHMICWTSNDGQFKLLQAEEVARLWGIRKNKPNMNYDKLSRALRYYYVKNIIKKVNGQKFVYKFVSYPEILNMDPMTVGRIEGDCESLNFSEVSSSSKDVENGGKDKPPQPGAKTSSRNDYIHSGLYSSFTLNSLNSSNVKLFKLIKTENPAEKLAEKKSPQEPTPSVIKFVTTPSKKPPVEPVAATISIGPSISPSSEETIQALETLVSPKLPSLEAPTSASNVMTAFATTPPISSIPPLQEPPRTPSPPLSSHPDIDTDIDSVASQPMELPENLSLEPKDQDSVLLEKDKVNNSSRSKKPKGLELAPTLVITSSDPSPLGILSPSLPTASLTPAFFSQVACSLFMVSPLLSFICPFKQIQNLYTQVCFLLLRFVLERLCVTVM
Outline: as §1

[7] = target: T4, ETV2 (Homo sapiens, UniProt O00321 1-342); details: protein: recombinant; tags: N-terminal GST; dsDNA, one strand shown
T4 sequence: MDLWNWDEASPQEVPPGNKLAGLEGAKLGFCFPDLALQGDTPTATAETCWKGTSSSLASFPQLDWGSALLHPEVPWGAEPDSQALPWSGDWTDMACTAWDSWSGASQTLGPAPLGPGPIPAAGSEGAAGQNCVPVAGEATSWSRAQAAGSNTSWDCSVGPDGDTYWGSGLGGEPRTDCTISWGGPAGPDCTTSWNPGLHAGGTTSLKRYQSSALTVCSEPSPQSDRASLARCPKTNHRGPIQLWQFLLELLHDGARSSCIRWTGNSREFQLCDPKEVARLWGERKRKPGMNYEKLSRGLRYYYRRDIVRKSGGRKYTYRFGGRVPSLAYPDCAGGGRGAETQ
Outline: as §1

[8] = target: T5, ELF3 (Homo sapiens, UniProt P78545 1-371); details: protein: recombinant; tags: N-terminal GST; dsDNA, one strand shown
T5 sequence: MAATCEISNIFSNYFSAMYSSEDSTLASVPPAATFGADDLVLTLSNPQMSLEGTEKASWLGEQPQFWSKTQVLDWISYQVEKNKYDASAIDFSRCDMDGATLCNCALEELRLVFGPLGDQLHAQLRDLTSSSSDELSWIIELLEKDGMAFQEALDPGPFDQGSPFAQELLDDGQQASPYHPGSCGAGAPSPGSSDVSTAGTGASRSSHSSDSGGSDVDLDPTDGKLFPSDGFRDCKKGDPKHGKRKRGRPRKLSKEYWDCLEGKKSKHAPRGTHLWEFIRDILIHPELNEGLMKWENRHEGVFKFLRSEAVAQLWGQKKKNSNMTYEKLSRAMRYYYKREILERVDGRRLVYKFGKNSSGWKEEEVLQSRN
Outline: as §1

[9] = target: CRX (Homo sapiens, UniProt O43186 1-299); details: protein: recombinant; tags: N-terminal GST; dsDNA, one strand shown
Outline: as §1

[10] = target: ETV1 (Homo sapiens, UniProt P50549 1-477); details: protein: recombinant; tags: N-terminal GST; dsDNA, one strand shown
Outline: as §1

[11] = target: T6, ERF (Homo sapiens, UniProt P50548 1-548); details: protein: recombinant; tags: N-terminal GST; dsDNA, one strand shown
T6 sequence: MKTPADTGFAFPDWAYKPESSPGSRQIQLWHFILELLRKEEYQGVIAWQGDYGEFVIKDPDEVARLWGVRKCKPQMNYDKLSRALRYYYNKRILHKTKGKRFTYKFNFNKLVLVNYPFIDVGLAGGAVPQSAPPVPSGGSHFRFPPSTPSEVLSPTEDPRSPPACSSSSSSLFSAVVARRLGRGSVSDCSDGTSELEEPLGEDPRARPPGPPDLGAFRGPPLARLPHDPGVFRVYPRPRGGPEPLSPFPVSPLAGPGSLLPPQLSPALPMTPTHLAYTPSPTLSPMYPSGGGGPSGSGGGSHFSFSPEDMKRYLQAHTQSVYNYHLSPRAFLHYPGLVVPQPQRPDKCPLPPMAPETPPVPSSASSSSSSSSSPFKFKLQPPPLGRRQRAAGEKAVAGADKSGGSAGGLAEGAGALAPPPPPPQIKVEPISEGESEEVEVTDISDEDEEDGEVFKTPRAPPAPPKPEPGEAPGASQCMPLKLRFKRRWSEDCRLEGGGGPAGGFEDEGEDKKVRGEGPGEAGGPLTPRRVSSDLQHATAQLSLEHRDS
Outline: as §1

[12] = target: T7, ETV3L (Homo sapiens, UniProt Q6ZN32 1-361); details: protein: recombinant; tags: N-terminal GST; dsDNA, one strand shown
T7 sequence: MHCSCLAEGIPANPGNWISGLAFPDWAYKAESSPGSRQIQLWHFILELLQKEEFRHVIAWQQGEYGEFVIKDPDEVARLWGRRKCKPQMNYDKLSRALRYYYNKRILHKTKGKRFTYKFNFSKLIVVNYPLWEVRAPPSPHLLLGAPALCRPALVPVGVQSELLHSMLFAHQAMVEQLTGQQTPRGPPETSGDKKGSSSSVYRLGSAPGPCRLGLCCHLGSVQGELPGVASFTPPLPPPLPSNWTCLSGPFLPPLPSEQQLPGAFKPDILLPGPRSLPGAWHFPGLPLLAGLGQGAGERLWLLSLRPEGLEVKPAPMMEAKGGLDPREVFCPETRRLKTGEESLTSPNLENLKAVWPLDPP
Outline: as §1

[13] = target: T8, ETS2 (Homo sapiens, UniProt P15036 1-469); details: protein: recombinant; tags: N-terminal GST; dsDNA, one strand shown
T8 sequence: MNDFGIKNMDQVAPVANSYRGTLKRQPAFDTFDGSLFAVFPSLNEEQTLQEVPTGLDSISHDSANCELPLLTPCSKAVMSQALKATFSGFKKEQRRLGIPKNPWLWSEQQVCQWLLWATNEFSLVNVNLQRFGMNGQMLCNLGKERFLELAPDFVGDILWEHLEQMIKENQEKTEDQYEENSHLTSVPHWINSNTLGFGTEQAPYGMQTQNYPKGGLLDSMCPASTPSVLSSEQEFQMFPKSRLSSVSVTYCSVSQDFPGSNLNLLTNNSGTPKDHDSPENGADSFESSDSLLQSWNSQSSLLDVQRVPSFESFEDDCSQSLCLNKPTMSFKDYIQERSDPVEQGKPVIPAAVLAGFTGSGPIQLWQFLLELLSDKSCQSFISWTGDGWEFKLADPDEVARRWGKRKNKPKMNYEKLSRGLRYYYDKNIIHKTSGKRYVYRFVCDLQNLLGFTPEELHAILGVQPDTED
Outline: as §1

[14] = target: T9, SPDEF (Homo sapiens, UniProt O95238 1-335); details: protein: recombinant; tags: N-terminal GST; dsDNA, one strand shown
T9 sequence: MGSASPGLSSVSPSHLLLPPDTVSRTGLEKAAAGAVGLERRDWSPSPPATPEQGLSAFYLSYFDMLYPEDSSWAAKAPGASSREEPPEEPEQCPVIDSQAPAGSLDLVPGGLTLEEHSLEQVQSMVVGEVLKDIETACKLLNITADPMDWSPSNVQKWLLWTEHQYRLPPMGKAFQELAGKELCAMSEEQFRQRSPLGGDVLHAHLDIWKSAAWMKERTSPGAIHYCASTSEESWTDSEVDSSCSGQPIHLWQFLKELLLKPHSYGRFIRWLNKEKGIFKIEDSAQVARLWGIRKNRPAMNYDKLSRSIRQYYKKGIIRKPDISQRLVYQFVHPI
Outline: as §1

[15] = target: T10, ETV7 (Homo sapiens, UniProt Q9Y603 1-341); details: protein: recombinant; tags: N-terminal GST; dsDNA, one strand shown
T10 sequence: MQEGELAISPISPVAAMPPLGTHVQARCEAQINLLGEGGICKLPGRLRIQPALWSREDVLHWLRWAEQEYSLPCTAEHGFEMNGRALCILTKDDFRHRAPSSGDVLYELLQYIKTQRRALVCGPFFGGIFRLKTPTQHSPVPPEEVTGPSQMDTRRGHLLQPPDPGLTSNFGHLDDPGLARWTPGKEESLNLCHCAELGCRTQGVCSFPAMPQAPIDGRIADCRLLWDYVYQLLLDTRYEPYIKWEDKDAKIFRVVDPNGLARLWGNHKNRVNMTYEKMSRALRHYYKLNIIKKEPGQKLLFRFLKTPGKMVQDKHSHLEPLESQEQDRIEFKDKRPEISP
Outline: as §1

[16] = target: T11, ELF5 (Homo sapiens, UniProt Q9UKW6-2 1-255); details: protein: recombinant; tags: N-terminal GST; dsDNA, one strand shown
T11 sequence: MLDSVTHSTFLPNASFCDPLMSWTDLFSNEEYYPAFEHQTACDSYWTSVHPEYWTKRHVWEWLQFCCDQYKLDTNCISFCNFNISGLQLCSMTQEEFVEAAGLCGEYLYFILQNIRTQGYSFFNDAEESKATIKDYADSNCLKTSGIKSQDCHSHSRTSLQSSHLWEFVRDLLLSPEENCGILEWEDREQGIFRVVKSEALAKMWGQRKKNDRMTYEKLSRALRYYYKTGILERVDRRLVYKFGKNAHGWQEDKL
Outline: as §1

[17] = target: T12, ETV3 (Homo sapiens, UniProt P41162-2 1-143); details: protein: recombinant; tags: N-terminal GST; dsDNA, one strand shown
T12 sequence: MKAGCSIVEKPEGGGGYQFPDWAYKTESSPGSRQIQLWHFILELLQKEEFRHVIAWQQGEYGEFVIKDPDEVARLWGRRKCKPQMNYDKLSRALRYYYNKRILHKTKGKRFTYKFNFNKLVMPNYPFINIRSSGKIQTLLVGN
Outline: as §1

[18] = target: ETV6 (Homo sapiens, UniProt P41212 1-452); details: protein: recombinant; tags: N-terminal GST; dsDNA, one strand shown
Outline: as §1

ETV5, sequence (P41161 whole entry): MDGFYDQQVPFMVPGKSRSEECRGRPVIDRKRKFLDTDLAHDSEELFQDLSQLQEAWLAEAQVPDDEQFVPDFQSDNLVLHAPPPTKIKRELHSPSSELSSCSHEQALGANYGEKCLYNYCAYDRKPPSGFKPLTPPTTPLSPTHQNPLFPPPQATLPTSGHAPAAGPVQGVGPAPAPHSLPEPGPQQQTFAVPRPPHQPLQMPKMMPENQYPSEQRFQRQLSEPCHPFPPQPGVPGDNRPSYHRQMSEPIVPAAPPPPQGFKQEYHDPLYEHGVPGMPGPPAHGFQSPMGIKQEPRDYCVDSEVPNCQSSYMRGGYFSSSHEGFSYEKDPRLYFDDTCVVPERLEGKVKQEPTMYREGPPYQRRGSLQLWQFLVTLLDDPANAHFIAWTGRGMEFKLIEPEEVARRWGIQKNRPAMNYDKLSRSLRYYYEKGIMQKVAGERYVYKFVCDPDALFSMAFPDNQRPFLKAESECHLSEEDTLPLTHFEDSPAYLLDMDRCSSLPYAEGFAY
ELF4, sequence (Q99607 whole entry): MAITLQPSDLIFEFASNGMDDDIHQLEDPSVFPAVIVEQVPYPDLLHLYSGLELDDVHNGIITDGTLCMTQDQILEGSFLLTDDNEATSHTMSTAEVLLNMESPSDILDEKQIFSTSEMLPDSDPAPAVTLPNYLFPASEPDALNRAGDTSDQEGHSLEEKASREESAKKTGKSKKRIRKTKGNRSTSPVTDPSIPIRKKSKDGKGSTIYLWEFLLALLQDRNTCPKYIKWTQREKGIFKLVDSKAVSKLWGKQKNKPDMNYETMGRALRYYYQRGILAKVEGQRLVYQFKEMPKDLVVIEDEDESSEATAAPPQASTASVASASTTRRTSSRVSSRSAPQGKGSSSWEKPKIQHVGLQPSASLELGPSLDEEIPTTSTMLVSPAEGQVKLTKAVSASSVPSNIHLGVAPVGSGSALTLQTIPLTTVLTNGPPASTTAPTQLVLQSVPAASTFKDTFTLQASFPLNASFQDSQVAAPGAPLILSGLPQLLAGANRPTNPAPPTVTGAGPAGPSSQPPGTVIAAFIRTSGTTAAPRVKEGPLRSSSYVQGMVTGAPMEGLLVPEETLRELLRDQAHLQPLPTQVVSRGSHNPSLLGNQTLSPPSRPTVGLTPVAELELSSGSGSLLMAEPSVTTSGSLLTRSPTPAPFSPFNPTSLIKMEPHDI
ETV6, sequence (P41212 whole entry): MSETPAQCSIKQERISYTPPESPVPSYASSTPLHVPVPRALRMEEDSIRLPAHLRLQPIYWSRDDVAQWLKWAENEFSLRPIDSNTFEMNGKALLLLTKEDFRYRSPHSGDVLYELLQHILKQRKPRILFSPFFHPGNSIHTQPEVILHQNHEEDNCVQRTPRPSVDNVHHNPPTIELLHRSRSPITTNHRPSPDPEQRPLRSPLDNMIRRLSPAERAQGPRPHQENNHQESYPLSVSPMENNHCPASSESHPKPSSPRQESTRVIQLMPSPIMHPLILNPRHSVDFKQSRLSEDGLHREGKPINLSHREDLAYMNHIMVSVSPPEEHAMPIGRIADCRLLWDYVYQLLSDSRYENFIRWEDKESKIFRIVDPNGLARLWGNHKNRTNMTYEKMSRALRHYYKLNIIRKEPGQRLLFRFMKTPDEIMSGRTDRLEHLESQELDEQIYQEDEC
HSF1, sequence (Q00613 whole entry): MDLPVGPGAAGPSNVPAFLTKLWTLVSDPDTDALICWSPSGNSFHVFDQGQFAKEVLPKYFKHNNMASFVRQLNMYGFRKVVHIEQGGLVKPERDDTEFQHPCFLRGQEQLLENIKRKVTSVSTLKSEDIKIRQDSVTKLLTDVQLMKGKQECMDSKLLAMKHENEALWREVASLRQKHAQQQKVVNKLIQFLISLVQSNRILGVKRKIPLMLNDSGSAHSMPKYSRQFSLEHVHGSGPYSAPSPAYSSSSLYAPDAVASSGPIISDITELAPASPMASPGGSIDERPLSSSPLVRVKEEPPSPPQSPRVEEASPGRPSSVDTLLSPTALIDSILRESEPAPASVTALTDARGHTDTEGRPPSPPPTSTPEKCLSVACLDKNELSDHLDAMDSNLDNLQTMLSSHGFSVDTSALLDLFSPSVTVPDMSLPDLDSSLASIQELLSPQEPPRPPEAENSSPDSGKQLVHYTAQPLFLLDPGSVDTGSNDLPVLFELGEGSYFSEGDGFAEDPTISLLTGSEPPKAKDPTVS
CRX, sequence (O43186 whole entry): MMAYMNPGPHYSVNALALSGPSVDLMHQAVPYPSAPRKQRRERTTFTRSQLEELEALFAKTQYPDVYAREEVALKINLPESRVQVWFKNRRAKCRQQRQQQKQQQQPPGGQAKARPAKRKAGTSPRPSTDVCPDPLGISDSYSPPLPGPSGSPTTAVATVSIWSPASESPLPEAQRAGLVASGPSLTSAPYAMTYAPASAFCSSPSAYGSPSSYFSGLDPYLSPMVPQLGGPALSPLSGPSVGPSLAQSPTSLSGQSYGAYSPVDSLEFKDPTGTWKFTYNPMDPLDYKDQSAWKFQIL
ETV1, sequence (P50549 whole entry): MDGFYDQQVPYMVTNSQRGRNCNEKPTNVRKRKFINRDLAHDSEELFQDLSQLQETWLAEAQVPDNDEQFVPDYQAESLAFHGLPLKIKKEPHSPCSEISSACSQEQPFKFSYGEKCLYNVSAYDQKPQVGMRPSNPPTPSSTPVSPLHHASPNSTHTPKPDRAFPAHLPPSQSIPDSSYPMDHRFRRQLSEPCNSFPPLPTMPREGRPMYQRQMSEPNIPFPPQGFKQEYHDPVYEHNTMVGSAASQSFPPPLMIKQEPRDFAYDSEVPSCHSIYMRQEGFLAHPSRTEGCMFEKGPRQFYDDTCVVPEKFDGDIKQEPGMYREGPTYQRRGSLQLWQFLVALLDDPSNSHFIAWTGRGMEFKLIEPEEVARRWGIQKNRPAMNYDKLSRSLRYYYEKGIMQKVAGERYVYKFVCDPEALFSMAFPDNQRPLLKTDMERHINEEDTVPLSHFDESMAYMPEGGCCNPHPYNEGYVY

CCTTGA
binding signal [1]: 1.19 fold enrichment (6-mer frequency, TF over GST control)
binding signal [2]: 1.25 fold enrichment (6-mer frequency, TF over GST control)
binding signal [3]: 1.07 fold enrichment (6-mer frequency, TF over GST control)
binding signal [4]: 1.27 fold enrichment (6-mer frequency, TF over GST control)
binding signal [5]: 1.22 fold enrichment (6-mer frequency, TF over GST control)
binding signal [6]: 1.22 fold enrichment (6-mer frequency, TF over GST control)
binding signal [7]: 1.11 fold enrichment (6-mer frequency, TF over GST control)
binding signal [8]: 1.26 fold enrichment (6-mer frequency, TF over GST control)
binding signal [9]: 1.16 fold enrichment (6-mer frequency, TF over GST control)
binding signal [10]: 1.17 fold enrichment (6-mer frequency, TF over GST control)
binding signal [11]: 1.27 fold enrichment (6-mer frequency, TF over GST control)
binding signal [12]: 1.17 fold enrichment (6-mer frequency, TF over GST control)
binding signal [13]: 1.2 fold enrichment (6-mer frequency, TF over GST control)
binding signal [14]: 1.33 fold enrichment (6-mer frequency, TF over GST control)
binding signal [15]: 1.14 fold enrichment (6-mer frequency, TF over GST control)
binding signal [16]: 1.37 fold enrichment (6-mer frequency, TF over GST control)
binding signal [17]: 1.19 fold enrichment (6-mer frequency, TF over GST control)
binding signal [18]: 1.23 fold enrichment (6-mer frequency, TF over GST control)
